TWEAK Fn14 block: blocks TWEAK-Fn14 interaction in a reporter cell assay. inhibition, % at 10 µM. TWEAK-stimulated Fn14 reporter cells, luciferase luminescence, 8 h. hit rate 2% among 360,000; in the data active = inhibition above about 50%
HIF-2a block: blocks HIF-2a reporter activity; 786-0 RCC cells HIF-2a reporter, luciferase luminescence, overnight; inhibition, % at 18.8 µM; hit rate 0.72% among 360,000;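 active = inhibition of the luminescence signal of 40% or more relative to plate controls, in a single-dose primary screen at 18.75 µM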
TROY signal inh: blocks TROY-dependent signaling in reporter cells | inhibition, % at 10 µM | Q293 LMP1-TROYcd NF-kB luciferase reporter, 4 h | hit rate 0.98% among 360,000 | AID 1347056;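 active = compounds whose plate-normalised and pattern-corrected inhibition of the luciferase reporter signal at the single screening dose is 50% or more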
aSyn 5UTR inh: 5' untranslated region of α-synuclein, MLPCN primary screen; alpha-synuclein 5'UTR reporter, inhibitor activity; inhibition, % (tested at 7.5 µM); hit rate 0.82% among 300,000; in the data active = inhibition above about 60%;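 also: H4 neuroglioblastoma cells stably carrying SNCA 5'UTR luciferase fusion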
HSP90 inh: inhibitors of HSP90 luciferase refolding in rabbit reticulocyte lysate; luciferase refolding luminescence, 3 h; inhibition, % at 5.6 µM; hit rate 0.91% among 290,000;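 active = inhibition above the screen-wide mean plus 3 SD, computed separately per campaign, cut at about 16% in these data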;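 also: inhibitors lower the luminescence because luciferase stays unfolded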
C8 TRAIL sens: sensitizes caspase-8 expressing cells to TRAIL | NB7+C8 cells + TRAIL, ATPlite viability luminescence | inhibition (viability loss, TRAIL sensitization), % at 10 µM | hit rate 1% among 360,000;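 active = compounds causing at least 50% loss of cell viability in the single-dose screen, relative to plate controls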
Of the large screens only hits and unclear results are named; the others gave an inactive call. Hits are enriched below; roughly 3.9% of the tested compounds scored in any of these assays.

O=C(Nc1cccc(S(=O)(=O)Nc2ccc(Cl)cc2)c1)c1cc2c(s1)CCCC2	TWEAK Fn14 block 83.5
O=[N+]([O-])c1ccc2nc(NN=Cc3ccc(O)cc3)sc2c1	TWEAK Fn14 block 69.0, TROY signal inh 66.2 (no result: aSyn 5UTR inh, HSP90 inh)
CCOC(=O)c1ccc(N2CN(CC)CNC2=S)cc1	aSyn 5UTR inh 64
Cc1ccccc1CNC(=O)c1ccccc1SCC(=O)NCc1ccco1	none (no result: aSyn 5UTR inh, HSP90 inh)
C[C@@H]1CN([C@H](C)CO)C(=O)CCCn2cc(nn2)CO[C@H]1CN(C)C(=O)Nc1ccc2c(c1)OCO2	none (no result: aSyn 5UTR inh, HSP90 inh)
CCNC(=S)NNC(=O)c1ccccn1	none
Cc1cccn2cc(-c3ccc(NC(=O)Cc4ccccc4)cc3)nc12	TROY signal inh 89
C#CC[N+](C)(C)CCCCCCCCCCCC	aSyn 5UTR inh 77.0
O=C1NC[C@@H](CCCCN2C[C@H](Cc3ccccc3)N(CCc3ccc(O)cc3)C(=O)C2=O)N(CCc2ccccc2)C1=O	none (no result: aSyn 5UTR inh, HSP90 inh)
CC(C)C[C@H](NC(=O)c1nc[nH]c1C(=O)N[C@@H](CCCCNC(=O)OC(C)(C)C)C(=O)OC(C)(C)C)C(=O)OC(C)(C)C	C8 TRAIL sens 51 (no result: HSP90 inh)
CC(C)(C)C(=O)Nc1ccc(Sc2ccc([N+](=O)[O-])cc2)cc1	TWEAK Fn14 block 51
Cc1nn(C2CCS(=O)(=O)C2)c(Cl)c1/C=C/C(=O)OCC(=O)c1c[nH]c2ccccc12 (configuration not stated)	none
CCOC(=O)c1c(C)nsc1NC(=O)C1(C)CCN1C(=O)CC (configuration not stated)	none (no result: aSyn 5UTR inh, HSP90 inh)
COc1ccc(C(=O)NN(C)c2nc(-c3ccccc3)nnc2C(F)(F)F)cc1	none
CCc1ccc(CN(C)C(=O)CCc2nc3ccccc3n(-c3ccc(OC)cc3)c2=O)cc1	TWEAK Fn14 block 52, TROY signal inh 54
O=C(Nc1cccc(C(=O)N2CCOCC2)c1)C1CCCCC1	none (no result: aSyn 5UTR inh, HSP90 inh)
Cc1cc(C)c2c(N)c(C(=O)c3ccccc3Cl)sc2n1	none
Cc1ccc(NS(=O)(=O)c2ccc(C(=O)NCc3ccc(S(N)(=O)=O)cc3)cc2)cc1	none (no result: aSyn 5UTR inh, HSP90 inh)
CCOC(=O)C1=CCN(S(=O)(=O)c2ccccc2F)C1c1ccc(F)cc1 (configuration not stated)	none (no result: aSyn 5UTR inh, HSP90 inh)
Fc1cccc(CSc2nc3ccncc3[nH]2)c1	C8 TRAIL sens 58
CN(C)S(=O)(=O)c1ccc(C(=O)Nc2nc3ccccc3[nH]2)cc1	none
CCC(=O)N1CCN(c2ccc(Cl)cc2NC(=O)c2ccc([N+](=O)[O-])o2)CC1	none
C/C(=N\NC(=O)c1ccccc1[N+](=O)[O-])c1ccc(Br)s1	none
Cc1c(Cl)cccc1NC(=S)NCCc1ccc(F)cc1	TWEAK Fn14 block 71.2
C/C(=N\NC(=O)c1ccccc1O)c1ccc(Br)s1	C8 TRAIL sens 54
CN(C)CCN1CCN(C2CN(CCc3ccccc3)S(=O)(=O)C2)CC1 (configuration not stated)	none (no result: aSyn 5UTR inh, HSP90 inh)
Nc1nc(CSCc2ccccc2)nc(N2CCOCC2)n1	TWEAK Fn14 block 61 (no result: TROY signal inh)
O=C(CCNC(=O)c1ccccc1Cl)Nc1nc(-c2ccc(F)cc2)cs1	none
Cc1ccc(S(=O)(=O)Oc2ccccc2-c2ccccc2)cc1	none (no result: aSyn 5UTR inh, HSP90 inh)
Nn1cnc2c(c1=O)C1(CCCCC1)Cc1ccccc1-2	none
CN(NC(=O)C(C)(C)C)c1nc(-c2ccccc2)nnc1C(F)(F)F	C8 TRAIL sens 56
Cn1c(CSCc2ccc(Cl)c(Cl)c2)nnc1SCC(=O)Nc1nccs1	TWEAK Fn14 block 50.7
CCCCCCc1cc2cc(-c3nnc(-c4ccccc4O)o3)c(=O)oc2cc1O	TWEAK Fn14 block 55
CN(C)c1cccc(C(=O)NNC(=O)CN2C(=O)C3CC=CCC3C2=O)c1 (configuration not stated)	TWEAK Fn14 block 53, TROY signal inh 53 (no result: aSyn 5UTR inh, HSP90 inh)
CCOC(=O)/C(=N/Nc1ccc(OC)cc1)Sc1nnc(CCc2ccccc2)n1-c1ccccc1	TWEAK Fn14 block 51, TROY signal inh 68
COc1ccccc1NC(=O)Nc1ccc2c(c1)nc(C)n2C	C8 TRAIL sens 79 (no result: aSyn 5UTR inh)
Cc1nc2c(cnn2-c2ccccc2Cl)c(=O)n1-c1ccc(N2CCC(C)CC2)cc1	none
CCCn1c(/C=C/c2ccccc2)nc2ccccc21	C8 TRAIL sens 52.6 (no result: aSyn 5UTR inh)
C#Cc1cccc(Nc2nc(NCCOC)nc3ccsc23)c1	none (no result: aSyn 5UTR inh, HSP90 inh)
COc1ccc(C(=O)NCCn2cc(SCC(=O)Nc3nnc(C)s3)c3ccccc32)cc1	TWEAK Fn14 block 66.9, TROY signal inh 62.2, HSP90 inh 16.6

Source: PubChem
